Measurements taken from PubChem BioAssay (NCATS).
Inconclusive results are not listed. Calls of active or inactive are those of the source. Unless noted, calls follow the shape of the dose curve; as a rule, active = well fitted cell-killing curve with a large enough effect; inconclusive = small, poorly fitted or top-dose-only effect, or effect the other way; inactive = flat fitted curve, though single readings scatter. *1 amine or outer side, *2 acyl side, *3 side chain or, on linkers, in order; H or OH if unused. Where a SMILES comes first, the peptide text is derived from it. [ ]: non-standard residue; d: D form. X13 = O=C(C(CC(O)CO)O[*:1])[*:2]; NMeV = CN[CH](C(=O)O)C(C)C; NMeA = CN[CH](C)C(=O)O; βAla = NCCC(=O)O

Tests used:
PA-1 = experiment: Primary qHTS to identify gynecologic anti-cancer compounds using libraries of approved drugs and bioactive compounds (AID 1345084); conditions: Gynecologic cancer cell panel viability, ATPlite luminescence, 48 h; series mostly up to 57.5 µM; also: % is scaled to controls: 0 for no effect and ±100 for the full control effect; nearly all actives have a fitted effect of over 55% in size
Procedure, shortened: (§1)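 Measured: luminescence after ATPlite addition (15 min, RT). Exposure: 48 h, 37 C, 5% CO2.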

SKOV3 = experiment: as above; conditions: Gynecologic cancer cell panel viability, ATPlite luminescence, 48 h; series mostly up to 57.5 µM
Procedure, shortened: as §1

Tov-21-G = experiment: as above; conditions: Gynecologic cancer cell panel viability, ATPlite luminescence, 48 h; series mostly up to 57.5 µM
Procedure, shortened: as §1

Tov112D = experiment: as above; conditions: Gynecologic cancer cell panel viability, ATPlite luminescence, 48 h; series mostly up to 57.5 µM
Procedure, shortened: as §1

[1] = target: Nuclear receptor subfamily 1 group I member 2 (Rattus norvegicus) (UniProt Q9R1A7); experiment: qHTS assay for small molecule activators of the rat pregnane X receptor (rPXR) signaling pathway (AID 651751; call rule not given here; also: 0% is about no effect); conditions: rPXR reporter cells, luciferase (One-Glo), 24 h
Chain of Nuclear receptor subfamily 1 group I member 2 (Rattus norvegicus) (Q9R1A7 whole entry, looked up): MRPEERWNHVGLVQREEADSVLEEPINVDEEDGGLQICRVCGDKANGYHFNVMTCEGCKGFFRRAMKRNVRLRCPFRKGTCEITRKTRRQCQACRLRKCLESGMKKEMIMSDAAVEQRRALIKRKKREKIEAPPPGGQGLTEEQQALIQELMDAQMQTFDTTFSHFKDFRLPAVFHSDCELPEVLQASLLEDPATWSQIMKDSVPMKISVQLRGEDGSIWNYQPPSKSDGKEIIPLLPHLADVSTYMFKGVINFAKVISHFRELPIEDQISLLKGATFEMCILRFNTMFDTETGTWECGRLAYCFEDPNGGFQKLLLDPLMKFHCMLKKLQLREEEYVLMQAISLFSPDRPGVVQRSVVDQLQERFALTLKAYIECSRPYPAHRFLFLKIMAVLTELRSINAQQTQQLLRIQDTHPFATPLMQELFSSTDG

[2] = qHTS assay for small molecule activators of the human pregnane X receptor (PXR) signaling pathway (AID 720659; call rule not given here; also: 0% is about no effect)

CC1(C)CC[C@]2(C(=O)O[C@@H]3O[C@H](CO[C@@H]4O[C@H](CO)[C@@H](O)[C@H](O)[C@H]4O)[C@@H](O)[C@H](O[C@@H]4O[C@H](CO)[C@@H](O)[C@H](O)[C@H]4O)[C@H]3O)CC[C@]3(C)C(=CCC4[C@@]5(C)CC[C@H](O[C@@H]6OC[C@@H](O)[C@H](O)[C@H]6O)[C@@](C)(C(=O)O)C5CC[C@]43C)[C@@H]2C1 (some centres undefined)
inactive: activity change, negative = cytotoxicity (PA-1) 0.621% [at 11.6 µM] | activity change, negative = cytotoxicity (SKOV3) 10.7% [at 11.6 µM] | activity change, negative = cytotoxicity (Tov-21-G) 10.6% [at 11.6 µM] | activity change, negative = cytotoxicity (Tov112D) 3.57% [at 11.6 µM]

O=C(C1OC1/C=C/c1ccc2c(c1)OCO2)N1CCCCC1 (centres undefined)
inactive: Potency (PA-1) | Potency (SKOV3) | Potency (Tov-21-G) | Potency (Tov112D)

C=C1C(=O)OC[C@H]2C(C(=O)O)=CC3CC(C)(C)C[C@@]132 (some centres undefined)
inactive: Potency (PA-1) | Potency (SKOV3) | Potency (Tov-21-G) | Potency (Tov112D)

C=C1CCC2(C(=O)OC3OC(CO)C(O)C(O)C3O)CCC3(C)C(=CCC4C5(C)CCC(OC6OC(CO)C(OC7OC(C)C(O)C(O)C7O)C(OC7OCC(O)C(O)C7O)C6O)C(C)(C)C5CCC43C)C2C1 (centres undefined)
inactive: activity change, negative = cytotoxicity (PA-1) 18.7% [at 11.6 µM] | activity change, negative = cytotoxicity (SKOV3) 24.5% [at 11.6 µM] | activity change, negative = cytotoxicity (Tov-21-G) 0.21% [at 11.6 µM] | activity change, negative = cytotoxicity (Tov112D) 9.24% [at 11.6 µM]

COC(=O)CCC1(C)C(C(C)(C)O)C(O)CC2(C)Oc3c(C)c4c(c(OC)c3CC21)C(=O)OC4 (centres undefined)
inactive: Potency (PA-1) | Potency (SKOV3) | Potency (Tov112D)

Cn1c2ccc(NC(=O)c3ccccc3)cc2c(=O)n2nc(C(=O)O)cc12
inactive: Potency (PA-1) | Potency (SKOV3) | Potency (Tov-21-G) | Potency (Tov112D)

CCC(C)C(C(=O)O)N1Cc2c(OCC=C(C)C)c(C)c(OC)c(C(=O)O)c2C1=O (centres undefined)
inactive: Potency (PA-1) | Potency (SKOV3) | Potency (Tov-21-G) | Potency (Tov112D)

O=C(O)CC1CCC(c2ccc(NC(=O)c3nnc(Nc4ccc(F)c(F)c4)o3)cc2)CC1 (centres undefined)
inactive: Potency (PA-1) | Potency (SKOV3) | Potency (Tov-21-G) | Potency (Tov112D)

COc1ccc(CCC(=O)c2c(O)cc(O[C@@H]3O[C@H](CO)[C@@H](O)[C@H](O)[C@H]3O[C@@H]3O[C@@H](C)[C@H](O)[C@@H](O)[C@H]3O)cc2O)cc1O
inactive: Potency (PA-1) | Potency (SKOV3) | Potency (Tov-21-G) | Potency (Tov112D) | max response [1] -0.0245% | outcome [2]

Cc1nnc(-c2sc(NC(=O)[C@H](C(C)C)n3c(=O)[nH]c4ccccc4c3=O)nc2C)o1
inactive: Potency (PA-1) | Potency (SKOV3) | Potency (Tov112D)

CCC(C)C1NC(=O)C2CCCN2C(=O)C(CC(O)CO)OC(=O)CCNC(=O)C(C)N(C)C(=O)C(C(C)C)N(C)C1=O (centres undefined) (cyclo([X13]PI[NMeV][NMeA][βAla]); configuration not given here)
inactive: Potency (PA-1) | Potency (SKOV3) | Potency (Tov-21-G) | Potency (Tov112D)
